39 molecules from the antibiotic and cytotoxicity screens of Wong et al. (2023) can be followed below.

Screen size: about 39,000 compounds; about 3,300 (8.5%) were called active. This is one part of a sample in which actives are shown more often than they occur.

The assay deals with HepG2. The assay can be described thus: cytotoxicity call (relative viability < 0.9). The note with it: 10 µM.
With `c1ccc(-c2cccs2)nc1`, the cytotoxicity call is “inactive”.
The result for `COC(=O)[C@H]1CCNCCC1=O` reads “inactive”.
The result for `C[C@@H]1CN([C@H](C)CO)C(=O)c2cccc(NS(=O)(=O)c3ccccc3)c2O[C@@H]1CN(C)S(=O)(=O)c1ccccc1` reads “inactive”; that for `C[C@@H]1CN([C@@H](C)CO)C(=O)c2cccc(NC(=O)CCCCCC(=O)Nc3ccccc3N)c2O[C@H]1CN(C)Cc1ccc(C(F)(F)F)cc1`, “inactive”; that for `C[C@H]1CN([C@@H](C)CO)C(=O)c2cccc(NC(=O)c3nc4ccccc4s3)c2O[C@H]1CN(C)C(=O)Nc1cccc2ccccc12`, “inactive”.
As to `Cc1ccc(S(=O)(=O)N(C)C[C@@H]2OCCCC[C@H](C)Oc3ccc(NC(=O)CCC(F)(F)F)cc3C(=O)N([C@H](C)CO)C[C@H]2C)cc1`, the cytotoxicity call is “inactive”.
For the molecule `C[C@H](CO)N1C[C@H](C)[C@@H](CN(C)C(=O)Cc2ccccc2)Oc2cc(-c3cncnc3)ccc2S1(=O)=O`, the cytotoxicity call is “inactive”.
The result for `COc1ccc(NC(=O)Nc2ccc3c(c2)C(=O)N([C@H](C)CO)C[C@H](C)[C@H](CN(C)Cc2ccc(C(F)(F)F)cc2)O3)cc1` reads “inactive”; that for `C[C@@H]1CCCCO[C@@H](CN(C)S(=O)(=O)c2ccc(Cl)cc2)[C@@H](C)CN([C@@H](C)CO)C(=O)c2cc(NC(=O)Nc3ccccc3)ccc2O1`, “inactive”; that for `C[C@H](CO)N1C[C@H](C)[C@H](CN(C)C(=O)Nc2cccc3ccccc23)Oc2ccc(NC(=O)Cn3cnnn3)cc2CC1=O`, “inactive”.
The result for `C[C@@H]1CN([C@H](C)CO)C(=O)Cc2cc(NC(=O)Cc3cn(C)c4ccccc34)ccc2O[C@H]1CN(C)Cc1ccc(-c2ccccc2)cc1` reads “active”.
The value for `CC(C)NC(=O)Nc1ccc2c(c1)CC(=O)N([C@H](C)CO)C[C@H](C)[C@@H](CN(C)S(=O)(=O)c1ccccc1)O2` was “inactive”.
With `OCCNC(=S)Nc1ccccc1`, the cytotoxicity call is “inactive”.
The value for `C[C@H](CO)N1C[C@H](C)[C@@H](CN(C)S(=O)(=O)c2cccs2)Oc2c(NC(=O)C3CCOCC3)cccc2C1=O` was “inactive”; that for `O=C(O)CCN1C(=O)NC2(CCCC2)C1=O` was “inactive”; that for `COc1ccc(NC(=O)N(C)C[C@H]2OCCCC[C@@H](C)Oc3ccc(NC(=O)Nc4c(C)noc4C)cc3C(=O)N([C@@H](C)CO)C[C@H]2C)cc1` was “inactive”.
Consider `NCCCC[C@H](N)C(=O)O`, for which the cytotoxicity call is “inactive”.
The value for `CO[C@@H]1CN(C)C(=O)c2cc(NS(C)(=O)=O)ccc2OC[C@H](C)N(C(=O)C2CCCCC2)C[C@H]1C` was “inactive”.
The value for `O=C(C1=C[C@H](c2ccc(Br)cc2)C[C@H](OCc2ccc(CO)cc2)O1)N1CCN(Cc2ccccc2)CC1` was “inactive”; that for `C[C@H]1CN([C@@H](C)CO)C(=O)c2cc(NC(=O)Nc3ccc(C(F)(F)F)cc3)ccc2O[C@@H]1CN(C)Cc1ccc(C(F)(F)F)cc1` was “active”; that for `C=CC[C@H](CC(=O)N[C@@H](CO)Cc1ccccc1)C(=O)N[C@@H](COC(=O)[C@@H](CC=C)Cc1ccc(F)cc1)Cc1ccccc1` was “inactive”.
The result for `CC(C)NC(=O)N(C)C[C@H]1Oc2ccc(NS(=O)(=O)c3cn(C)cn3)cc2CC(=O)N([C@@H](C)CO)C[C@@H]1C` reads “inactive”; that for `C[C@H](CO)N1C[C@H](C)[C@@H](CN(C)Cc2ccc(C(F)(F)F)cc2)Oc2ccc(NS(=O)(=O)c3ccc(Cl)cc3)cc2C1=O`, “active”; that for `COc1ccc(NC(=O)N(C)C[C@@H]2Oc3ccc(NC(=O)CCCCCC(=O)Nc4ccccc4N)cc3C(=O)N([C@H](C)CO)C[C@@H]2C)cc1`, “active”.
In the case of `C[C@@H]1CN([C@H](C)CO)C(=O)c2cc(NS(=O)(=O)c3ccccc3)ccc2O[C@@H]1CN(C)Cc1ccc(Oc2ccccc2)cc1`, the cytotoxicity call is “active”.
Consider `COc1cccc(S(=O)(=O)N2C[C@H](O)COC[C@@H]3O[C@H](CC(=O)N4CCN(c5ccccc5)CC4)CC[C@H]32)c1`, for which the cytotoxicity call was “inactive”.
As to `C[C@H]1CCCCO[C@@H](CN(C)CC2CCCCC2)[C@@H](C)CN([C@@H](C)CO)C(=O)c2cc(NC(=O)Cc3ccccc3)ccc2O1`, the cytotoxicity call is “active”.
The value for `CCS(=O)(=O)N1C[C@]2(CCN(CC2)S(=O)(=O)c2cn(cn2)C)c2c(n(c3cc(ccc23)OC)C)[C@H]1CO` was “inactive”.
Turning to `C[C@H](O)[C@H](O)[C@@H](O)[C@@H](O)/C=N/NC(=O)c1ccccn1`, the cytotoxicity call is “inactive”.
The result for `C[C@@H]1CN([C@H](C)CO)C(=O)c2cc(NC(=O)CCCN(C)C)ccc2O[C@@H]1CN(C)Cc1ccc(Oc2ccccc2)cc1` reads “active”; that for `CCOC(=O)N1CCC(O)CC1`, “inactive”; that for `C[C@@H]1CN([C@@H](C)CO)C(=O)c2cccc(NC(=O)CCCCCC(=O)Nc3ccccc3N)c2O[C@H]1CN(C)Cc1ccc(Cl)c(Cl)c1`, “inactive”.
The result for `CCNC(=O)[C@@H]1[C@@H](CO)[C@@H]2Cn3c(ccc(C4=CCCC4)c3=O)[C@H]1N2S(=O)(=O)c1cn(C)cn1` reads “inactive”; that for `COc1ccc(S(=O)(=O)Nc2ccc3c(c2)C(=O)N([C@@H](C)CO)C[C@@H](C)[C@@H](CN(C)C(=O)Nc2ccc(C(F)(F)F)cc2)OCCCC[C@H](C)O3)cc1`, “inactive”.
The value for `CS(=O)(=O)N1C[C@H](O)COC[C@H]2O[C@@H](CC(=O)NCc3ccccc3)CC[C@@H]21` was “inactive”; that for `COc1cc2nccc(Oc3ccc(NC(=O)C4(C(=O)Nc5ccc(F)cc5)CC4)cc3)c2cc1OC` was “inactive”.
Turning to `CC(C)CC#Cc1ccc2c(c1)O[C@@H](CN(C)C(=O)Cc1ccncc1)[C@@H](C)CN([C@@H](C)CO)S2(=O)=O`, the cytotoxicity call was “inactive”.
The value for `C[C@@H]1CCCCO[C@H](CN(C)Cc2ccc(Cl)c(Cl)c2)[C@H](C)CN([C@@H](C)CO)C(=O)c2cc(NC(=O)Nc3ccc(F)cc3)ccc2O1` was “inactive”; that for `O=C1/C(=C/c2cn(-c3ccccc3)nc2-c2ccc(OCc3ccccc3)cc2)SC(=S)N1CCS(=O)(=O)O` was “inactive”.
